Records with an inconclusive call do not appear. The source made the active and inactive calls. Rule for the calls, unless noted: active = hit-call score of the fitted dose curve at least 0.9, where 1 is the maximum; inactive = score below 0.9.
Tests used:
DIO1 (gene 1733) = assay: CCTE_GLTED_hDIO1: CCTE's human Deiodinase 1 (DIO1) Inhibition Assay, Great Lakes Toxicology and Ecology Division (GLTED) Lab (AID 2283987; active = hit-call score of the fitted dose curve at least 0.9, where 1 is the maximum;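 note: isolated human DIO1 enzyme in a cell-free setup rather than cells; enzyme activity read as free iodide liberated from substrate via Sandell-Kolthoff colorimetry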)
How it was run: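 Inhibition of human deiodinase 1 is scored as reduced iodide liberation after a 3 h enzyme–chemical incubation, detected colorimetrically by the Sandell-Kolthoff reaction against DMSO controls.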

[1] = biological target: Nucleoli Translocation, AR (gene 367) (UniProt P10275); assay: UPITT_HCI_U2OS_AR_TIF2_Nucleoli_Antagonist: University of Pittsburgh U2OS Androgen Receptor-Transcriptional Intermediary Factor 2 (AR-TIF2) Antagonism High Content Imaging Assay for Nucleoli Translocation (AID 2283997; active = hit-call score of the fitted dose curve at least 0.9, where 1 is the maximum)
How it was run: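 An antagonist-mode imaging screen: engineered U2OS (AR-RFP, TIF2-GFP) exposed to 20 uM compound, 0.2% DMSO. Activity reflects nucleolar red fluorescence change relative to DHT baseline.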

[2] = biological target: Ratio of Nucleoli Translocation and Cytoplasm, AR (gene 367) (UniProt P10275); assay: UPITT_HCI_U2OS_AR_TIF2_Nucleoli_Cytoplasm_Ratio_Antagonist: University of Pittsburgh U2OS Androgen Receptor-Transcriptional Intermediary Factor 2 (AR-TIF2) Antagonism High Content Imaging Assay for Ratio of Nucleoli Translocation and Cytoplasm (AID 2283999; active = hit-call score of the fitted dose curve at least 0.9, where 1 is the maximum;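 note: antagonists lower the DHT-driven ratio of nucleolar to cytoplasmic red signal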)
How it was run: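 Read-out is the ratio of nucleolar to cytoplasmic AR-RFP fluorescence, imaged by high-content microscopy in U2OS cells coexpressing TIF2-GFP. Single-point 20 uM screen, triplicate confirmation, then 0.195–50 uM dose response; activity referenced to DHT baseline.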

[3] = biological target: Ratio of Nucleoli Translocation and Cytoplasm, AR (gene 367) (UniProt P10275); assay: UPITT_HCI_U2OS_AR_TIF2_Nucleoli_Cytoplasm_Ratio_Agonist: University of Pittsburgh U2OS Androgen Receptor-Transcriptional Intermediary Factor 2 (AR-TIF2) Agonism High Content Imaging Assay for Ratio of Nucleoli Translocation and Cytoplasm (AID 2284000; active = hit-call score of the fitted dose curve at least 0.9, where 1 is the maximum;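 note: hits raise the red nucleolar to cytoplasm ratio above vehicle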)
How it was run: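 Primary screen at 20 uM final (0.2% DMSO), then triplicate confirmation and dose-response from 0.195 to 50 uM final (0.5% DMSO). Cells: U2OS with AR-RFP and TIF2-GFP. Endpoint is the nucleoli/cytoplasm red-fluorescence ratio, gain-of-signal vs DMSO.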

[4] = CCTE_Simmons_MITO_basal_resp_rate: CCTE's HepG2 Seahorse XF Respirometric Screening Assay at Basal Respiratory State, Simmons Lab (AID 2284001); conditions: actives raise or lower the signal
How it was run: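 Readout is oxygen consumption rate after test compound injection, measured by Seahorse XF in HepG2 cells. Seven concentrations from 125 nM up to 100 uM final are tested, and activity in either direction is fitted against DMSO.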

[5] = CCTE_Simmons_MITO_max_resp_rate: CCTE's HepG2 Seahorse XF Respirometric Screening Assay at Maximal Respiratory State [uncoupled], Simmons Lab (AID 2284002); conditions: actives raise or lower the signal
How it was run: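 Read-out is oxygen consumption rate at maximal respiration, taken after FCCP uncoupling of compound-treated HepG2 cells. Seven final concentrations from 125 nM to 100 uM were tested, each in three biological replicates.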

[6] = CCTE_Simmons_MITO_inhib_resp_rate: CCTE's HepG2 Seahorse XF Respirometric Screening Assay at Inhibited Respiratory State [full ETC block], Simmons Lab (AID 2284006); conditions: actives raise or lower the signal
How it was run: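 OCR read-out in the inhibited phase following rotenone/antimycin A, after compound and FCCP injections, in HepG2 cells. Seven concentrations (125 nM to 100 uM final), three biological replicates, 6-min cycles over 72 min; DMSO baseline.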

[7] = CCTE_Harrill_HTTr_Viability_MCF7: CCTE's 6-hour Cell Viability Assessment for the High-Throughput Transcriptomics (HTTr) Platform, in MCF-7 cells cultured in DMEM + 10% fetal bovine serum, Harrill Lab (AID 2284010)
How it was run: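 PI exclusion, high-content imaging; 8-pt dilution series, 6 h exposure; bidirectional fit vs DMSO (neg. ctrl/baseline); gain of signal = loss of membrane integrity.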

[8] = CCTE_Harrill_HTTr_Apoptosis_MCF7: CCTE's 6-hour Apoptosis Assessment for the High-Throughput Transcriptomics (HTTr) Platform, in MCF-7 cells cultured in DMEM + 10% fetal bovine serum, Harrill Lab (AID 2284011)
How it was run: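 MCF-7 (DMEM + 10% FBS), 384-well; 8-pt dilution series, 6 h chemical exposure; caspase-3/7 activation via CellEvent Caspase 3/7 Green, HCI; bidirectional fit vs DMSO.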

[9] = CCTE_Harrill_HTTr_CellCount_MCF7: CCTE's Cell Proliferation Assessment for the High-Throughput Transcriptomics (HTTr) Platform, Harrill Lab (AID 2284012; active = hit-call score of the fitted dose curve at least 0.9, where 1 is the maximum;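 note: count of Hoechst-stained nuclei per well by high-content imaging in MCF-7 cells; cells exposed to compound for six hours; intended direction is loss of nuclei count meaning fewer cells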)
How it was run: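 Readout: Hoechst nuclear count by high-content imaging. MCF-7, 8-point dilution series, 6 h exposure. Bidirectional fit vs DMSO baseline.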

[10] = biological target: Nucleoli Translocation, AR (gene 367) (UniProt P10275); assay: UPITT_HCI_U2OS_AR_TIF2_Nucleoli_Agonist: University of Pittsburgh U2OS Androgen Receptor-Transcriptional Intermediary Factor 2 (AR-TIF2) Agonism High Content Imaging Assay for Nucleoli Translocation (AID 2283998; active = hit-call score of the fitted dose curve at least 0.9, where 1 is the maximum)
How it was run: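 Readout is red (AR-RFP) fluorescence localized to nucleoli, measured by high-content imaging and analysed for increase relative to DMSO. Compound series spanned 0.195 to 50 uM final in 0.5% DMSO.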

[11] = CCTE_Simmons_MITO_viability: CellTiter-Glo Viability Assessment for CCTE's HepG2 Seahorse XF Respirometric Screening Assay [post-hoc], Simmons Lab (AID 2284007; active = hit-call score of the fitted dose curve at least 0.9, where 1 is the maximum;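 for AC50: cells exposed to chemical for 90 min before the ATP read; actives lower ATP signal relative to DMSO baseline meaning reduced viability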)
How it was run: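 Luciferase-coupled ATP luminescence, single endpoint. HepG2, post-respirometry. Compound 125 nM–100 uM final, 7 conc., 90 min. n=3 biological, technical singles. DMSO vehicle/baseline; dichlone 10 nM–100 uM, 8 conc., as positive control.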

[12] = CCTE_Shafer_MEA_acute_spike_number: CCTE's Neural Acute Assay for Total Number of Spikes, Shafer Lab (AID 2284008);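 for AC50: curve fitted for decrease in spike count so AC50 reflects inhibitors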
How it was run: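 Read-out is the total spike count over 40 min, expressed as percent change from each well's own pre-treatment baseline and fitted in the loss direction against DMSO. Rat cortical neurons were exposed at 0.03-40 uM on DIV 13 or 15.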

[13] = CCTE_Shafer_MEA_acute_firing_rate_mean: CCTE's Neural Acute Assay for Mean Firing Rate, Shafer Lab (AID 2284009);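 note: analyzed for loss of signal so actives lower firing rate relative to DMSO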
How it was run: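 Spontaneous spiking of primary rat cortical networks, DIV 13/15, 37 C. Compound 0.03-40 uM, n ≥3 wells; 40 min baseline vs 40 min treated. Endpoint fitted in loss-of-signal direction against DMSO.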

[14] = CCTE_Shafer_MEA_acute_burst_number: CCTE's Neural Acute Assay for Single-Electrode Bursts, Shafer Lab (AID 2284013)
How it was run: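 Burst totals were derived with adaptive spike detection (8x rms threshold) on filtered signals from rat cortical cultures; change relative to pre-treatment baseline after 40-min compound exposure (0.03-40 uM) was fitted in the negative direction against DMSO.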

[15] = CCTE_Shafer_MEA_acute_burst_duration_mean: CCTE's Neural Acute Assay for Mean Burst Duration, Shafer Lab (AID 2284014);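 note: hits are decreases in mean burst duration relative to DMSO controls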
How it was run: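 Acute exposure of mature rat cortical networks (DIV 13 or 15) grown on microelectrode arrays to 0.03-40 uM compound. Mean burst duration compared with the 40-min pre-dose baseline over a 40-min post-dose recording at 37 C.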

Sequence of Ratio of Nucleoli Translocation and Cytoplasm, AR (gene 367) (P10275 whole entry, looked up): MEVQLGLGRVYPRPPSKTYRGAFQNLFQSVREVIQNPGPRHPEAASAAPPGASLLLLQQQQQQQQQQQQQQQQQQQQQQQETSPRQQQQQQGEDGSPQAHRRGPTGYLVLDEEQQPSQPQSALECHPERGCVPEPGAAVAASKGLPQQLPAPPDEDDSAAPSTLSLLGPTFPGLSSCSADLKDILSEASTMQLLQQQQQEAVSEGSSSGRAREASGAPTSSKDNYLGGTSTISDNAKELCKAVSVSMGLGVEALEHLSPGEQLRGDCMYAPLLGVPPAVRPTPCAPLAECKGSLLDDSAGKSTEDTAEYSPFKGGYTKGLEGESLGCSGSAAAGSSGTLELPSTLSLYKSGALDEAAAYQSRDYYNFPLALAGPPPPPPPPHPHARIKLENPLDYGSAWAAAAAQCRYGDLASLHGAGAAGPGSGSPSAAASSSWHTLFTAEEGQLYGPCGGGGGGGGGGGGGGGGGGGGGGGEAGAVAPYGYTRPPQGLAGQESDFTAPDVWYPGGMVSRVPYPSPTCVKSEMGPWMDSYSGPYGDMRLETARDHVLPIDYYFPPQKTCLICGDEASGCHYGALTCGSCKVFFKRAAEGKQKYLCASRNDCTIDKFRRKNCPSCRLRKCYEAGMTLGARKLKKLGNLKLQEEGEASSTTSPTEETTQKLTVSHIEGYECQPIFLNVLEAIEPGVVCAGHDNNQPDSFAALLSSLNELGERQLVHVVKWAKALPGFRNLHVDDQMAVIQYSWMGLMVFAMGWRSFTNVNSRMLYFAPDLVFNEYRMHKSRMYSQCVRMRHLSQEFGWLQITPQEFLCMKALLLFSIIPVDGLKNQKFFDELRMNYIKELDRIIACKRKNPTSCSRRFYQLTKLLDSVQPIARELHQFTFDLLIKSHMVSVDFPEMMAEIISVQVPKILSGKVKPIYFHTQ
Sequence of Nucleoli Translocation, AR (gene 367) (P10275 whole entry, looked up): as above

CCOc1cccc(-n2cc(C(=O)N3CCN(c4cc(C(=O)O)c5ccccc5c4)CC3)nc2-c2ccc(C)cc2)c1
AC50 (DIO1 (gene 1733)): 151 µM (active)
AC50 [1]: 78.4 µM (active)
outcome [2]: inactive
outcome [3]: inactive
outcome [4]: inactive
outcome [5]: inactive
outcome [6]: inactive
outcome [7]: inactive
outcome [8]: inactive
outcome [9]: inactive

O=C(O)c1cccc(N(Cc2cccnc2)c2ccc(OC(F)F)c(OC(F)F)c2)c1
AC50 [1]: 22.1 µM (active)
outcome [10]: inactive
outcome [2]: inactive
outcome [3]: inactive
AC50 [4]: 1.03 µM (active)
outcome [5]: inactive
outcome [6]: inactive
AC50 [11]: 10.7 µM (active)
outcome [8]: inactive
outcome [9]: inactive

CC(C)=CCCC(C)CCO (stereo not drawn)
outcome [1]: inactive
outcome [10]: inactive
outcome [2]: inactive
outcome [3]: inactive
outcome [7]: inactive
outcome [8]: inactive
outcome [9]: inactive

CCCCC(CC)COC(=O)c1ccc(C(=O)OCC(CC)CCCC)cc1 (stereo not drawn)
outcome [1]: inactive
outcome [10]: inactive
outcome [7]: inactive
outcome [8]: inactive

O=P(OC(CCl)CCl)(OC(CCl)CCl)OC(CCl)CCl
outcome [12]: inactive
outcome [13]: inactive
outcome [8]: inactive
outcome [9]: inactive
outcome [14]: inactive
outcome [15]: inactive

COc1ccc(/C=C/S(=O)(=O)NC(=O)c2ccc(C)cc2Cl)cc1
AC50 [4]: 24.6 µM (active)
AC50 [5]: 15.2 µM (active)
outcome [6]: inactive
outcome [8]: inactive

CC(C)=CCCC(C)=CC=O
outcome [4]: inactive
outcome [5]: inactive
outcome [6]: inactive
outcome [12]: inactive
outcome [13]: inactive
outcome [8]: inactive
outcome [14]: inactive
outcome [15]: inactive

CCCC(=O)OCC
outcome [7]: inactive
outcome [8]: inactive
outcome [9]: inactive

CCn1nc(Cc2ccccc2)cc1C1CCN(C[C@H]2C[C@H](N(C)[C@@H](C(=O)O)C(C)C)C[C@@H]2c2cccc(F)c2)CC1
AC50 [4]: 27.8 µM (active)
outcome [5]: inactive
outcome [6]: inactive
outcome [8]: inactive
outcome [9]: inactive

C[C@](N)(Cc1ccc(O)c(O)c1)C(=O)O
outcome [7]: inactive
outcome [8]: inactive

CCCCCCCCCCCCc1ccccc1
outcome [12]: inactive
outcome [13]: inactive
outcome [7]: inactive
outcome [8]: inactive
outcome [14]: inactive
outcome [15]: inactive

CN(C)c1ccc(Cc2ccc(N(C)C)cc2)cc1
outcome [7]: inactive
outcome [8]: inactive

COc1cccc(-c2ccc(/C=C\CN3CCCCCC3)cc2Cl)c1
outcome [4]: inactive
AC50 [5]: 65.8 µM (active)
outcome [6]: inactive
AC50 [12]: 3.65 µM (active)
AC50 [13]: 3.65 µM (active)
outcome [8]: inactive
outcome [9]: inactive
outcome [14]: inactive
outcome [15]: inactive

Cn1cnc([N+](=O)[O-])c1Sc1ncnc2nc[nH]c12
outcome [12]: inactive
outcome [13]: inactive
outcome [8]: inactive
outcome [9]: inactive
outcome [14]: inactive
outcome [15]: inactive

CC(C)CC(C)(O)C#CC(C)(O)CC(C)C (stereo not drawn)
AC50 [4]: 50 µM (active)
AC50 [5]: 37.8 µM (active)
outcome [6]: inactive
outcome [11]: inactive
outcome [8]: inactive

CC(=O)OC[C@H]1O[C@@](COC(C)=O)(O[C@H]2O[C@H](COC(C)=O)[C@@H](OC(C)=O)[C@H](OC(C)=O)[C@H]2OC(C)=O)[C@@H](OC(C)=O)[C@@H]1OC(C)=O
outcome [7]: inactive
outcome [8]: inactive

Cn1c(=O)c2c(ncn2C)n(C)c1=O
outcome [12]: inactive
outcome [13]: inactive
outcome [7]: inactive
outcome [8]: inactive
outcome [9]: inactive
outcome [14]: inactive
AC50 [15]: 30.8 µM (active)

CC(C)=CCC/C(C)=C/CO
AC50 [4]: 45.7 µM (active)
outcome [5]: inactive
outcome [6]: inactive
outcome [8]: inactive
outcome [9]: inactive

CC(C)CCO
outcome [7]: inactive
outcome [8]: inactive

CCOCCOCCOCCO
outcome [7]: inactive
outcome [8]: inactive
outcome [9]: inactive

CC[C@H]1OC(=O)[C@H](C)[C@@H](O[C@H]2C[C@@](C)(OC)[C@@H](O)[C@H](C)O2)[C@H](C)[C@@H](O[C@@H]2O[C@H](C)C[C@H](N(C)C)[C@H]2O)[C@](C)(O)C[C@@H](C)C(=O)[C@H](C)[C@@H](O)[C@]1(C)O
outcome [12]: inactive
outcome [13]: inactive
outcome [8]: inactive
outcome [9]: inactive
outcome [14]: inactive
outcome [15]: inactive

CCOC(=O)COc1ccc2c(c1)CC(NCC(O)c1cccc(Cl)c1)CC2 (stereo not drawn)
AC50 [4]: 32.9 µM (active)
AC50 [5]: 62.7 µM (active)
outcome [6]: inactive
outcome [8]: inactive
outcome [9]: inactive

CCCCC(CC)COC(=O)CCCCCCCCC(=O)OCC(CC)CCCC (stereo not drawn)
outcome [12]: inactive
outcome [13]: inactive
outcome [7]: inactive
outcome [8]: inactive
outcome [14]: inactive
outcome [15]: inactive

COc1ccc2sc(C(=O)Nc3nnn[nH]3)c(OC(C)C)c2c1
outcome [4]: inactive
outcome [5]: inactive
outcome [6]: inactive
outcome [12]: inactive
outcome [13]: inactive
outcome [8]: inactive
outcome [9]: inactive
outcome [14]: inactive
outcome [15]: inactive

O=c1n(CC2CO2)c(=O)n(CC2CO2)c(=O)n1CC1CO1 (stereo not drawn)
outcome [7]: inactive
outcome [8]: inactive

O=C(NS(=O)(=O)/C=C/c1ccccc1)c1ccc(F)cc1Cl
outcome [7]: inactive
outcome [8]: inactive

CC[C@H]1CC[C@H](NCc2cc3c(cc2OC)[C@H]2C[C@H]2C(=O)N3C)[C@H](c2ccccc2)N1
AC50 [12]: 3.07 µM (active)
AC50 [13]: 3.07 µM (active)
outcome [7]: inactive
outcome [8]: inactive
outcome [9]: inactive
AC50 [14]: 3.09 µM (active)
outcome [15]: inactive

O=c1[nH]c2ccc(S(=O)CCN3CCC(Cc4ccc(F)cc4)CC3)cc2o1 (stereo not drawn)
AC50 [4]: 49.7 µM (active)
AC50 [5]: 35.5 µM (active)
outcome [6]: inactive
outcome [8]: inactive

CNCc1ccc(NC(=O)c2c[nH]c3c2C(=O)CCC3)cc1
outcome [7]: inactive
outcome [8]: inactive

COC(=O)c1c(Cl)c(Cl)c(C(=O)OC)c(Cl)c1Cl
outcome [7]: inactive
outcome [8]: inactive
outcome [9]: inactive

O=C(O)CCN(C1(C(=O)NO)CCCC1)S(=O)(=O)c1ccc(Oc2ccc(F)cc2)cc1
outcome [12]: inactive
outcome [13]: inactive
outcome [8]: inactive
outcome [9]: inactive
outcome [14]: inactive
outcome [15]: inactive
